# Measurements: PubChem BioAssay (NCATS)
# Inconclusive results are not listed. Values without a mark were called inactive. Calls of active or inactive are those of the source. The call rests on the fitted dose curve; in most records, active means well fitted curve in the direction sought with a large enough effect; inconclusive means small, poorly fitted or top-dose-only effect, or another doubt; inactive means no such curve, though single readings can be large; an effect the other way counts as inactive or inconclusive.
# Columns and labels:
# [1] = BET inhibitor-based combinations targeting novel dependencies in MECOM-rearranged (r) AML: SET-2 cell line (AID 2202231); conditions: SET-2 AML cells viability, CellTiter-Glo luminescence, 48 h; viability: stronger effect = lower value, concentration not given here;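 further: plate controls were DMSO treated cells for no effect and wells without cells for full effect; nearly all actives have a fitted effect of over 35% in size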
# Outline: (§1)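 Luminescent ATP readout (CellTiter-Glo) after 48 hr drug exposure gives viability. Curves span 11 concentrations and are normalized to DMSO and empty wells. Activity is reported as area under the curve and its Z-transform within each cell line.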
# [2] = BET inhibitor-based combinations targeting novel dependencies in MECOM-rearranged (r) AML: UCSD-AML1 cell line (AID 2202235); conditions: UCSD-AML1 AML cells viability, CellTiter-Glo, 48 h; series mostly up to 46 µM; further: nearly all actives have a fitted effect of over 40% in size; further: potency means the concentration at half of the fitted maximal effect
# Outline: (§2)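 Luminescent ATP readout (CellTiter-Glo, 15 min at room temperature) after 48 hr drug exposure gave viability. Dose-response curves, normalized to DMSO and empty-well controls, were summarized as area under the curve and its mean-centred Z-score.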
# [3] = BET inhibitor-based combinations targeting novel dependencies in MECOM-rearranged (r) AML: AML-191 cell line (AID 2202236; further: nearly all actives have a fitted effect of over 35% in size; further: potency means the concentration at half of the fitted maximal effect); conditions: AML-191 viability, CellTiter-Glo luminescence, 48 h; series mostly up to 46 µM
# Outline: as §1
# [4] = BET inhibitor-based combinations targeting novel dependencies in MECOM-rearranged (r) AML: AML-194 cell line (AID 2202237; further: nearly all actives have a fitted effect of over 40% in size; further: potency means the concentration at half of the fitted maximal effect); conditions: AML-194 (MECOM-r AML) viability, CellTiter-Glo, 48 h; series mostly up to 46 µM
# Outline: as §1
# [5] = BET inhibitor-based combinations targeting novel dependencies in MECOM-rearranged (r) AML: OCI-AML3 cell line (AID 2202232); conditions: CellTiter-Glo luminescence, 48 h; Potency: OCI-AML3 viability; series mostly up to 46 µM; further: nearly all actives have a fitted effect of over 35% in size; further: potency means the concentration at half of the fitted maximal effect
# Outline: as §1
# [6] = BET inhibitor-based combinations targeting novel dependencies in MECOM-rearranged (r) AML: MV-4-11 cell line (AID 2202233); conditions: MV-4-11 AML viability, CellTiter-Glo luminescence, 48 h; series mostly up to 46 µM; further: nearly all actives have a fitted effect of over 45% in size; further: potency means the concentration at half of the fitted maximal effect
# Outline: as §2
# [7] = BET inhibitor-based combinations targeting novel dependencies in MECOM-rearranged (r) AML: HNT-34 cell line (AID 2202234); conditions: HNT-34 AML viability, CellTiter-Glo luminescence, 48 h; series mostly up to 46 µM; further: nearly all actives have a fitted effect of over 35% in size; further: potency means the concentration at half of the fitted maximal effect
# Outline: as §2
Compound,viability [1] [%],Potency [2],Potency [3],Potency [4],Potency [5],Potency [6],Potency [7]
CC(C)=CCC/C(C)=C/CC/C(C)=C/CSc1ccccc1C(=O)O,106,inactive,inactive,inactive,–,–,–
O=C(Nc1ncc(SCCN2CCCC2)s1)[C@]1(c2ccc(S(=O)(=O)C3CC3)cc2)C[C@H]1C1CCCCC1,–,–,18.6 µM (active),16.6 µM (active),20.9 µM (active),11.8 µM (active),23.5 µM (active)
Cn1cc(-c2ccc(-c3cncc(Cl)c3N3CCC4(CCNC4=O)CC3)cc2)cn1,–,inactive,–,–,16.6 µM (active),14.8 µM (active),–
Cc1cc(OCCCc2c3n(c4c(-c5c(C)nn(C)c5C)c(Cl)ccc24)[C@H](C)CN(c2cn(C)c4ccc(C(=O)O)cc24)C3=O)cc(C)c1Cl,–,20.9 µM (active),20.9 µM (active),14.8 µM (active),2.63 µM (active),–,2.95 µM (active)
Nc1nc(-c2nn(Cc3ccccc3F)c3ncccc23)ncc1C1CC1,–,14.8 µM (active),–,–,5.9 µM (active),1.18 µM (active),–
Nc1ncc(C(=O)NC2CN(C(=O)C3CC3)C2)c2ccc(-c3cccc(F)c3)nc12,–,23.5 µM (active),–,inactive,7.42 µM (active),10.5 µM (active),–
Cc1c(-c2cnccn2)ssc1=S,–,inactive,inactive,–,2.95 µM (active),3.72 µM (active),–
N#Cc1ccc(Cn2cncc2CN2CCN(c3cccc(Cl)c3)C(=O)C2)cc1,–,3.72 µM (active),–,–,2.95 µM (active),7.42 µM (active),–
Nc1ncccc1-c1nc2ccc(-c3ccccc3)nc2n1-c1ccc(C2(N)CCC2)cc1,–,–,18.6 µM (active),29.5 µM (active),18.6 µM (active),11.8 µM (active),16.6 µM (active)
O=C(O)C[C@H]1CCc2c1[nH]c1ccc(OCc3ccc(C4CCCC4)c(C(F)(F)F)c3)cc21,–,inactive,–,–,13.2 µM (active),5.9 µM (active),–
C=C1CC[C@@H]2[C@](C)(CO)[C@H](O)CC[C@@]2(C)[C@@H]1C/C=C1/C(=O)OC[C@H]1O,–,–,5.9 µM (active),9.34 µM (active),3.72 µM (active),2.95 µM (active),5.25 µM (active)
N#CCC1(n2cc(-c3ncnc4[nH]ccc34)cn2)CN(C2CCN(C(=O)c3ccnc(C(F)(F)F)c3F)CC2)C1,–,3.72 µM (active),–,–,1.66 µM (active),16.6 µM (active),–
O=C(NC[C@H](O)CO)c1ccncc1Nc1ccc(I)cc1F,–,0.372 µM (active),0.525 µM (active),–,0.0332 µM (active),–,0.468 µM (active)
CCN(C(=O)c1c(O)c2c(Cl)cccc2n(C)c1=O)c1ccccc1,–,–,9.34 µM (active),–,13.2 µM (active),14.8 µM (active),–
CN(C)CCOc1ccc(-c2nc(-c3ccc4c(c3)CC/C4=N\O)c(-c3ccncc3)[nH]2)cc1,–,–,16.6 µM (active),20.9 µM (active),5.9 µM (active),16.6 µM (active),14.8 µM (active)
C/C(O)=C(\C#N)C(=O)Nc1ccc(C(F)(F)F)cc1,–,inactive,–,–,9.34 µM (active),–,14.8 µM (active)
[O-][n+]1cccc(-c2nc3c(Cl)cccc3cc2[C@@H](Nc2ncnc3cccnc23)C(F)(F)F)c1,–,6.61 µM (active),–,–,5.25 µM (active),8.33 µM (active),–
CN1CCN(C(=O)c2ccc(-c3ccc4c(C=O)c(O)ccc4c3)s2)CC1,–,–,–,–,26.3 µM (active),–,16.6 µM (active)
COc1cc(C(C)C)c2c(c1)S(=O)(=O)N(COc1cc(=O)n3cccc(OCCN4CCCCC4)c3n1)C2=O,–,26.3 µM (active),–,–,23.5 µM (active),–,20.9 µM (active)
Cc1ncc(NC(=O)c2cccc(C(F)(F)F)c2)cc1-c1cnc(OC2CCOCC2)c(N2CCOCC2)c1,–,8.33 µM (active),11.8 µM (active),–,0.0833 µM (active),–,6.61 µM (active)
C[C@H]1C[C@@H](n2c(Nc3ccc(OC(F)(F)F)cc3)nc3cc(CCC(=O)O)ccc32)CC(C)(C)C1,–,–,26.3 µM (active),–,20.9 µM (active),20.9 µM (active),–
CCc1ccc(N(CC(C)C)S(=O)(=O)c2ccc(OCC3CCOCC3)c(CO)c2)cc1,–,inactive,–,–,14.8 µM (active),18.6 µM (active),–
CCOC(=O)N[C@@H]1CC[C@@H]2[C@@H](C1)C[C@H]1C(=O)O[C@H](C)[C@H]1[C@H]2/C=C/c1ccc(-c2cccc(F)c2)cn1,–,inactive,inactive,–,14.8 µM (active),26.3 µM (active),–
Cc1ccc(NC(=O)c2cccc(C(C)(C)C#N)c2)cc1Nc1ccc2ncn(C)c(=O)c2c1,–,–,–,–,0.0742 µM (active),–,0.662 µM (active)
Cc1c(Cl)cccc1S(=O)(=O)Nc1nc(CCN2CCOCC2=O)cs1,–,–,–,–,0.0742 µM (active),–,inactive
Cc1ccc2nc(NCCN)c3ncc(C)n3c2c1,–,7.42 µM (active),5.9 µM (active),8.33 µM (active),9.34 µM (active),4.68 µM (active),–

Compound,viability [1] [%],Potency [2],Potency [3],Potency [4],Potency [5],Potency [6],Potency [7]
Cc1c(NC(=O)c2cc(C(N)=O)nc3cc(F)ccc23)c(C(F)(F)F)nn1Cc1ccc(C(C)(C)C)cc1,–,inactive,16.6 µM (active),–,23.5 µM (active),inactive,–
CCC(=O)N1CCOc2c(cc(-c3cc(OC)cc(OC)c3)cc2C(=O)N[C@H]2CCCN(C)C2)C1,–,20.9 µM (active),14.8 µM (active),–,16.6 µM (active),10.5 µM (active),–
CSc1ccc(C(=O)/C=C/c2cc(C)c(OC(C)(C)C(=O)O)c(C)c2)cc1,–,inactive,–,–,30.3 µM (active),6.05 µM (active),–
O=C(NC1CC1)c1cccc(-c2ccc3c(NC(=O)C4CC4)n[nH]c3c2)c1,–,4.68 µM (active),2.95 µM (active),4.68 µM (active),10.5 µM (active),8.33 µM (active),–
Nc1ncnc(Nc2ccc(OCc3ccccc3)c(Cl)c2)c1/C=N/OCCN1CCOCC1,–,–,–,–,inactive,–,23.5 µM (active)
COc1ccc(-c2oc3ncnc(N)c3c2-c2ccc(NC(=O)Nc3cc(C(F)(F)F)ccc3F)cc2)cc1,–,–,8.33 µM (active),7.42 µM (active),10.5 µM (active),0.372 µM (active),7.42 µM (active)
COc1cccc(-c2c(C)n(Cc3c(F)cccc3C(F)(F)F)c(=O)n(C[C@H](NCCCC(=O)O)c3ccccc3)c2=O)c1F,–,inactive,–,inactive,7.42 µM (active),inactive,–
COc1cc(-c2cn(C)c(=O)c3cnccc23)c(OC)cc1CN(C)C,–,inactive,inactive,inactive,1.18 µM (active),4.17 µM (active),–
COC(=O)Nc1nc2ccc(S(=O)c3ccccc3)cc2[nH]1 (stereo not drawn),–,7.42 µM (active),6.61 µM (active),7.42 µM (active),26.3 µM (active),16.6 µM (active),–
Cc1cc(-c2cnn3c(NCC4CC(C)(O)C4)cc(Oc4cccnc4)nc23)ccc1C(=O)NC1CC1 (stereo not drawn),–,–,–,1.05 µM (active),0.263 µM (active),0.332 µM (active),0.934 µM (active)
CC[C@@H]1[C@H](F)C(=O)N[C@@H]1COc1nccc2cc(C(N)=O)c(OC)cc12,–,20.9 µM (active),14.8 µM (active),20.9 µM (active),14.8 µM (active),–,11.8 µM (active)
C=CCN(/C=C1\C(=O)O[C@@H](COC)[C@]2(C)C1=C(O)C(=O)C1=C2[C@@H](OC(C)=O)C[C@]2(C)C(=O)CC[C@H]12)CC=C,–,–,20.9 µM (active),18.6 µM (active),inactive,20.9 µM (active),20.9 µM (active)
CC(=O)Nc1ccc(C(=O)NC(C)(C)C)cc1,–,inactive,inactive,inactive,inactive,–,inactive
CC(C)n1cc(-c2ccc3c(c2)N(C)CC3)c2c(NS(=O)(=O)c3ccn(C)n3)ccnc21,–,inactive,inactive,inactive,inactive,inactive,–
C=CC(=O)N1CCC[C@H](n2c(=O)n(-c3ccc(Oc4ccccc4)cc3)c3c(N)ncnc32)C1,–,inactive,–,–,inactive,–,16.6 µM (active)
C[C@@H]1CC2C3C[C@H](F)C4=CC(=O)C=C[C@]4(C)[C@@]3(F)[C@@H](O)C[C@]2(C)[C@@]1(OC(=O)c1ccco1)C(=O)SCF (stereo partly drawn),–,–,–,–,–,20.9 µM (active),–
Cn1cc(-c2cc(Oc3cc(F)c(NC(=O)C4(C(=O)Nc5ccccc5)CC4)cc3F)ccn2)cn1,–,–,–,–,–,0.742 µM (active),5.25 µM (active)
Nc1nccc(-c2c(-c3ccc(F)cc3)ncn2C2CCN(Cc3ccon3)CC2)n1,–,–,–,–,–,10.5 µM (active),8.33 µM (active)
COC1=C(OC)C(=O)C(CCCCCCCCCCO)=C(C)C1=O,–,–,18.6 µM (active),–,16.6 µM (active),–,–
CCCCOc1ccc(CC(=O)NO)cc1,–,–,–,23.5 µM (active),13.2 µM (active),–,20.9 µM (active)
O=c1cc(-c2ccc(O)c(O)c2)oc2cc(O)cc(O)c12,–,–,–,–,–,8.33 µM (active),–
NC(=O)c1cccc2c(NC(CN3CCC3)c3ccc(Cl)c(C(F)(F)F)c3)ncnc12 (stereo not drawn),–,–,20.9 µM (active),–,1.48 µM (active),–,–
COC(=O)C1=C(C)NC(c2ncc(F)cc2F)=N[C@@H]1c1ccc(F)cc1Cl,–,inactive,inactive,inactive,inactive,–,–
CC(C)Oc1ccc(C(=O)N[C@H](CNC(=O)CN(C)C)Cc2ccc(-c3cn4cccc([C@H](C)O)c4n3)cc2)cc1Cl,–,0.332 µM (active),0.263 µM (active),0.332 µM (active),0.263 µM (active),–,–
COc1ccc(N2C(=O)N(c3c(C)cccc3Cl)Cc3cnc(Nc4ccc(C5CCN(C)CC5)cc4OC)nc32)nc1,–,13.2 µM (active),16.6 µM (active),18.6 µM (active),16.6 µM (active),–,1.66 µM (active)
